Compounds with a hit are over-represented: about 4.7% of the library has one in this group of screens.
D1 potentiator = potentiators of human D1 dopamine receptor | potentiation, % at 10 µM | P21728 | HEK293 TREx D1 cells, calcium flux, dopamine EC20 potentiation | actives 0.036% (n = 360,000); in the data active = potentiation above about 30%
Target sequence (P21728 whole entry, looked up): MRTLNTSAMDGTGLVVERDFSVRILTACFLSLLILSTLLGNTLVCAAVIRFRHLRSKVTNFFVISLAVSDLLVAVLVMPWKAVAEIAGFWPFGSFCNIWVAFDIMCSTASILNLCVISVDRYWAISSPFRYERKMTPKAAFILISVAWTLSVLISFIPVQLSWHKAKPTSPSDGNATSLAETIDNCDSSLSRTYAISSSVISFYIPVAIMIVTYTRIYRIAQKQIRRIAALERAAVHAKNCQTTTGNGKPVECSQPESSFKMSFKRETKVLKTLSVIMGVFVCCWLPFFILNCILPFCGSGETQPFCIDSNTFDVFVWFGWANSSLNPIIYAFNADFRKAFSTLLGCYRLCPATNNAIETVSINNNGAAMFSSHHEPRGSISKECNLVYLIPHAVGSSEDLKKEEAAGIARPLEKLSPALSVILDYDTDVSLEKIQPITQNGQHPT
D1 antag = human D1 dopamine receptor antagonism | AID 504652 | activity change, negative = inhibition, % at 10 µM | HEK293 TREx D1 cells, calcium flux, dopamine EC80; hits give low values | P21728 | actives 3.2% (n = 360,000); in the data active = activity change below about -30%
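Calcium flux readout: force-coupled, inducible Hek293 Trex D1 line, cells induced overnight at 30 C with tetracycline, dye-loaded 30–90 min at RT. Antagonism scored against EC80 dopamine challenge given 180 s after compound.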
D1 ag = human D1 receptor agonism. HEK293 T-REx D1 cells, calcium flux, agonist mode. activation, % at 2 µM. actives 1% (n = 360,000). AID 504660
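Agonism was scored from calcium flux recorded over 180 s (1 read/s) after pintool compound addition, following a 10-cycle baseline. Cells were inducible force-coupled HEK293 TREx D1, plated overnight at 30 C and loaded with no-wash calcium dye.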
TRHR agonist = TRH receptor (human) agonism | P34981 | TRHR cells, calcium flux fluo-8, FDSS agonist mode | activation, % at 2 µM | actives 0.18% (n = 360,000) | AID 493084
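In this calcium-flux screen, cells bearing human TRHR are dye-loaded with fluo-8, baselined for 10 cycles, then exposed to library compounds; positive kinetic calcium responses during the agonist phase mark hits, with TRH as control.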
TRHR PAM = TRH receptor (human) allosteric enhancement; TRHR cells, fluo-8 calcium fluorescence, EC20 TRH enhancement; actives 0.66% (n = 360,000); P34981; enhancement, % at 2 µM; in the data active = enhancement above about 30%
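Enhancer read-out: after compound pinning and an initial kinetic agonist-mode read, an EC20 of TRH (10 nM final) was injected and fluo-8 calcium signal (Ex 480/Em 530) followed at 1 s/cycle for 100 cycles in TRHR-expressing cells.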
A number is an active result; i = inactive; nt = no result given; ! = not active in a repeat. Cut-off read from the data, not from the text of the source, unless noted: active = activation above about 30%; inactive = the rest.

SMILES	D1 potentiator	D1 antag	D1 ag	TRHR agonist	TRHR PAM
CN(C(=O)CSc1n[nH]c(-c2cccs2)n1)C1CCS(=O)(=O)C1 (stereo not given)	i	i	i	i	i
O=C(c1ccc(F)cc1)N1CCN(CCc2ccncc2)CC1	i	i	i	i	i
Cc1ccc(NC(=O)c2cccc(NC(=O)CC3SC(N4CCCCC4)=NC3=O)c2)nc1 (stereo not given)	i	i	i	i	i
CN(CC(=O)Nc1cccc(F)c1)C(=O)c1ccc(-n2cncn2)c([N+](=O)[O-])c1	i	-40	i	i	i
Cc1n[nH]c(C)c1CCCCOc1ccccc1[N+](=O)[O-]	i	-32.7	i	i	i
COc1ccc([N+](=O)[O-])cc1Nc1c2ccccc2nc2ccccc12	i	-40.9	i	i	i
Cc1cc(C)nc(/N=C(\N)Nc2ccc(CC(=O)OC(C)C)cc2)n1	i	-50	i	i	i
O=C(COC(=O)c1cnccn1)c1ccc(C2CCCCC2)cc1	i	i	i	i	33.6
CC1=C(C(=O)Nc2ccccc2C)C(c2cccnc2)n2nc(SCc3ccccc3)nc2N1 (stereo not given)	i	-38	i	i	i
COc1cccc(-c2nnc(NC(=O)c3ccc(Cl)s3)o2)c1	i	-36	73	i	i
CC(C)CN(C(=O)C1COc2ccccc2O1)c1c(N)n(CC(C)C)c(=O)[nH]c1=O (stereo not given)	i	i	i	i	i
Cc1nc(SC(C)C(=O)Nc2ccccc2Cl)cc(-c2ccccc2)n1 (stereo not given)	i	i	i	i	i
COCCCNC(=O)c1ccc(Cn2c(=O)c3ccccc3n(Cc3ccc(C)cc3)c2=O)cc1	i	i	i	i	i
Cn1c2c(c(=O)n(C)c1=O)C(c1ccccc1OC(F)F)C1=C(CCCC1=O)N2 (stereo not given)	i	-36	i	i	i
O=C(Nc1ccc(Br)cc1)c1ccc(Br)c(S(=O)(=O)N2CCCCC2)c1	i	-43	i	i	i
CCC(=O)Nc1ccc(NC(=O)c2ccc3ccccc3c2)cc1	i	i	i	i	i
COc1ccc2nc(NC(=O)CSc3ccccc3)sc2c1	i	i	i	i	32
CC(C)Cc1nc(C(N)=O)c2[nH]c(=O)n(-c3ccc(F)cc3)c2n1	i	i	i	i	i
COc1ccc(S(=O)(=O)N2CCN(C3CCCCCCC3)CC2)cc1	i	-68!	i	i	i
Cc1ccc(S(=O)(=O)N2CCCCC2)cc1NC(=O)C1=NN(c2ccccc2)C(=O)CC1	i	-43.9	i	i	i
COC(=O)CSc1nc2ccccc2o1	i	-36.9	i	i	i
COc1cc(C(=O)NCC(=O)N2CCN(S(=O)(=O)c3cc(C)ccc3C)CC2)cc(OC)c1OC	i	i	i	i	i
Cc1cccc(C)c1OCCCCc1c(C)n[nH]c1C	i	i	i	i	i
CC(=NCCc1ccccc1)C1=C(O)CSC1=O	i	-46	i	i	i
N#CC1=C(N)S[C@@H](C(=O)c2ccc(F)cc2)[C@@H]1c1cccs1	i	-43.3	i	i	i
SMILES	D1 potentiator	D1 antag	D1 ag	TRHR agonist	TRHR PAM
COc1ccc(-c2c(-c3cc(OC)cc(OC)c3)n(C)c3ccc(-c4ccc(S(N)(=O)=O)cc4)cc23)cc1	i	nt	i	i	i
CCOC(=O)C1(Cc2ccc(Cl)cc2)CCN(C(C)Cc2ccc(O)c(OC)c2)CC1 (stereo not given)	i	-37.4	i	i	i
CCC(C(=O)NC(C)c1ccccc1)C(=O)NC(C)c1ccccc1 (stereo not given)	i	i	i	i	i
O=c1[nH]cnc2c1c(-c1ccccc1)cn2-c1ccc(Br)cc1	i	-45.3	i	i	i
O=C(Nc1ccc(CN2CCS(=O)(=O)CC2)cc1)c1ccc(C(F)(F)F)cc1	i	-46	i	i	i
CCOC(=O)c1c(C)[nH]c(C)c1C(=O)COC(=O)c1cc(OC)c(OC)cc1OC	i	-32	i	i	i
Cc1cccc(N2CCN(C(=O)CCc3c(C)nc4ncnn4c3C)CC2)c1C	i	i	i	i	i
CCOC(=O)C1C(=O)CC(C)(O)C(C(=O)OCC)C1c1ccc(F)cc1 (stereo not given)	i	i	i	i	i
C/C(=N\NC(=O)c1c(Cl)c(C)nn1C)c1ccc(NC(=O)COc2ccc(Cl)cc2C)cc1	i	-40.6	i	i	i
Fc1ccc(C2=NN(c3ccccc3)C(c3ccco3)C2)cc1 (stereo not given)	i	i	i	i	i
COC(=O)c1c(C)oc2ccc(N(C(=O)c3ccncc3)S(=O)(=O)c3ccc(Br)cc3)cc12	i	-37	i	i	i
O=C(/C=C/c1cccc([N+](=O)[O-])c1)Nc1cccc(NC(=O)c2cccs2)c1	i	-46	i	i	i
O=C(O)C1C2CCC(O2)C1C(=O)NCc1ccc(Cl)cc1 (stereo not given)	i	-37	i	i	i
Nn1cnc2c([nH]c3ccccc32)c1=O	i	-32	i	i	i
Cc1sc(NC(=O)c2ccc(Br)s2)c(C(N)=O)c1C	31	i	i	i	i
Cc1ccc(-c2onc(C)c2C)cc1S(=O)(=O)Nc1cccc(Cl)c1C	i	-39	i	i	i
Cc1ccccc1-c1noc(-c2ccc(O)cc2)n1	i	-41	68	i	i
OC(CNC1CCCCCC1)COc1cccc2ccccc12 (stereo not given)	i	i	44.9	i	i
CC(=O)Nc1ccc(S(=O)(=O)NCCSCc2ccc(Cl)cc2Cl)cc1	i	-31	i	i	i
Cc1ccc(CNC(=O)CN(c2cccc([N+](=O)[O-])c2)S(C)(=O)=O)cc1	i	-35	i	i	i
CCc1ccc2nc3n[nH]c(N)c3cc2c1	i	i	i	i	i
Cc1ccccc1Cn1c(=O)n(CCCCCC(=O)NCc2ccc3c(c2)OCO3)c(=O)c2sccc21	i	i	i	i	i
CCC(NC(=S)NCc1ccc(F)cc1)c1ccccc1 (stereo not given)	i	i	40	i	i
O=C(c1ccc(F)cc1)N1CCN(C2CCC(c3ccccc3)CC2)CC1 (stereo not given)	i	-41	i	i	i
Cc1ccc(S(=O)(=O)NCc2nc3nc(C)cc(C)n3n2)c(C)c1	i	-65.1!	i	i	i
SMILES	D1 potentiator	D1 antag	D1 ag	TRHR agonist	TRHR PAM
O=C(CSC(=S)N1CCCC1)N1CCN(S(=O)(=O)c2cccc(F)c2)CC1	i	i	i	i	i
Cc1ccc(C)c(N2CCN(C(=O)CN3CCSc4ccc(S(=O)(=O)N(C)C)cc43)CC2)c1	i	i	i	i	i
COC(=O)c1c(NC(=O)C2CC=CCC2C(=O)O)sc2c1CCCCC2 (stereo not given)	i	i	i	i	31
COc1cccc(NC(=O)CN(C)C(=O)c2cccc(S(=O)(=O)N3CCN(c4ccc(F)cc4)CC3)c2)c1	i	-33.9	i	i	i
Cc1cccc(N2CCN(C(=O)CCCn3ncn4c(cc5occc54)c3=O)CC2)c1C	i	i	i	i	i
CC(C)(C)NC(=O)c1oc2ccccc2c1COc1ccccc1	i	i	31	i	i
Cn1c(-c2ccccc2)cnc1NCc1ccccc1O	i	i	i	i	i
COc1ccc(C(=O)Nc2ccc(NC(=O)c3ccco3)cc2)cc1	i	i	i	i	39.4
CC(Sc1nc2c(c(=O)[nH]1)CCCC2)C(=O)Nc1ccccc1C#N (stereo not given)	nt	i	i	i	i
O=C(NN=C1CCCCC1)NC1CCCCC1	i	-84.7	i	i	i
Cc1ccc(SCC(=O)OCn2nnc3ccccc3c2=O)cc1C	i	-33.5	i	i	i
COCCN(Cc1ccccc1)C(=O)c1ccc(C(=O)c2ccccc2)cc1	i	i	i	i	i
